The results in this text go back to ChEMBL document CHEMBL2218924, “A broad activity screen in support of a chemogenomic map for kinase signalling research and drug discovery” (Biochem J, 2013).

One may read the residual activity as the signal under treatment as a percentage of the control signal.

The experiment deals with Platelet-derived growth factor receptor beta (Homo sapiens) (UniProt P09619). The note with it: at 10 µM.
Chain of Platelet-derived growth factor receptor beta (Homo sapiens) (P09619 whole entry): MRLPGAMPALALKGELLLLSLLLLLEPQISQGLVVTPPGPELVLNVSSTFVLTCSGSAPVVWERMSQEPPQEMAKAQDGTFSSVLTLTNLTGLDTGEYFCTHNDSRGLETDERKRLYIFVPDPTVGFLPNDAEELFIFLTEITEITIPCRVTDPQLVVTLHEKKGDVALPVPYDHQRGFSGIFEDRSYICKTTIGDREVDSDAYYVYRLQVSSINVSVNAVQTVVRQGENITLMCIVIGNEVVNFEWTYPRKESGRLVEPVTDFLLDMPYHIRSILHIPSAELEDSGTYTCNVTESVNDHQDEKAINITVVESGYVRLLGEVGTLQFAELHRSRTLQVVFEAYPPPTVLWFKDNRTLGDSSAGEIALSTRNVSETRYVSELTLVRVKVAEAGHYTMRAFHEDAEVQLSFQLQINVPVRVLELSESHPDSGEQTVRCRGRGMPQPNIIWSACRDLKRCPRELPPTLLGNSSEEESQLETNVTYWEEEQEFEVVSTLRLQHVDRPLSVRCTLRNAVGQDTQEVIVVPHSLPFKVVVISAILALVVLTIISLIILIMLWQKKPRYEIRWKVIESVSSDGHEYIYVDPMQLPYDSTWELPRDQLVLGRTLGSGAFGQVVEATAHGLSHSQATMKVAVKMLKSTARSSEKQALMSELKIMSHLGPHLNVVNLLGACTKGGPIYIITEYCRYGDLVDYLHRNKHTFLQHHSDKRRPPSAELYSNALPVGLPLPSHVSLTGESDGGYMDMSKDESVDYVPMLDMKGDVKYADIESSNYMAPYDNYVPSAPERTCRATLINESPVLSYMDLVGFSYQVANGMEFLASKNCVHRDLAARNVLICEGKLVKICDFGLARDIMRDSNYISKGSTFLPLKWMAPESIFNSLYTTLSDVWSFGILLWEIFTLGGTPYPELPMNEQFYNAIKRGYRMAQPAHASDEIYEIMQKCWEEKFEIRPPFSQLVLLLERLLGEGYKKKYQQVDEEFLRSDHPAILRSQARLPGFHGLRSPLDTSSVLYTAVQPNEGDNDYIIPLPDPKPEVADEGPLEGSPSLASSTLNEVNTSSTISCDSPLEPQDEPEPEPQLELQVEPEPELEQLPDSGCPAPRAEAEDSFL
Turning to `Oc1cccc(-c2nc(N3CCOCC3)c3oc4ncccc4c3n2)c1`, the residual activity is 98%.

Regarding `NC(=O)Nc1sc(-c2ccc(F)cc2)cc1C(N)=O`, the residual activity came to 55%.

On to `O=C1Cc2c([nH]c3ccc([N+](=O)[O-])cc23)-c2ccccc2N1`, for which the residual activity came out at 100%.

As to `CCOC(=O)c1c(C)[nH]c(/C=C2\C(=O)Nc3ccccc32)c1C`, the residual activity was 92%.

Consider `Nc1ncnc2[nH]nc(Nc3ccc(F)cc3)c12`, for which the residual activity was found to be 109%.

As for `O=C1Nc2ccc(Cl)cc2/C1=C/c1cc(Cl)c(O)c(Cl)c1`, the residual activity was determined as 25%.

In the case of `COc1cc2c(cc1OC)-c1n[nH]c(Nc3cccc(F)c3)c1C2`, the residual activity was 1%.

Turning to `O=C(CCCc1ccc(-c2ccccc2F)cc1)Nc1ccc(O)cc1`, the residual activity was found to be 125%.

As to `CCCCc1c(-c2ccc(OC)cc2)[nH]c2nccnc12`, the residual activity is 105%.

In the case of `O=C1NC(=O)c2c1c1c3ccccc3[nH]c1n1cncc21`, the residual activity was found to be 92%.

Regarding `CCN(CC)CCNC(=O)c1c(C)[nH]c(/C=C2\C(=O)Nc3ccc(Cl)cc32)c1C`, the residual activity turned out to be 1%.

For `CC(C)(C)n1nc(Cc2cccc3ccccc23)c2c(N)ncnc21`, the residual activity was 71%.

Turning to `CCCC(=O)Oc1ccc2[nH]c(C(=O)c3cc4ccccc4[nH]3)cc2c1`, the residual activity worked out at 93%.

On to `Nc1ncnc2c1c(-c1ccc(Oc3ccccc3)cc1)cn2C1CCCC1`, for which the residual activity was 6%.

With `COc1cc2nccc(Oc3ccc(NC(=S)NC(=O)c4ccccc4C)cc3)c2cc1OC`, the residual activity amounted to 9%.

Take `O=C(Nc1ccc(Cl)cc1)c1ccccc1NCc1ccncc1`: the residual activity came out at 4%.

For `COc1cc2ncnc(Nc3cccc(Cl)c3)c2cc1OC`, the residual activity was 103%.

For the compound `c1ccc(-c2cnc(Nc3ccc(OCCN4CCCC4)cc3)s2)cc1`, the residual activity was found to be 0%.

On to `O=C(c1ccccc1)c1ccc(N2CCOCC2)cc1O`, for which the residual activity was found to be 99%.
